In PubChem BioAssay (NCI):
This is part of a sample that, as a whole, favours compounds with a hit. Of some 83,000 tested, about 20% had one in any assay.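 The test compound was applied at a single concentration to cells in 96-well plates for 48 hours, and percent growth was recorded.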 The source made the active and inactive calls.

tested on: UO-31 renal; assay: NCI-60 one-dose screen, 48 h (100 = growth as untreated, 0 = no growth, -100 = all killed); details: 10 µM
Description: Growth inhibition of the UO-31 human tumor cell line is measured as a screen for anti-cancer activity. Cells are grown in 96 well plates and exposed to the test compound for 48 hours. Compounds are tested at a single concentration, which is 10^-5 M for most compounds. The reported endpoint is percent growth (GI% or GIPRCNT), where numbers from 0 - 100% represent growth inhibition, and numbers from -100% - 0 represent cell death. For example, a value of 40 represents 60% growth inhibition. A value of 0 means no net growth occurred over the course of the experiment. A value of -40 indicates 40% of cells at the beginning of the experiment died by the end of the experiment. A value of -100 means all cells are dead at the end of the experiment.
NCI-60 Human Tumor Cell Lines Screen was performed using the standard one-dose NCI protocol, which is described in more detail at https://dtp.cancer.gov/discovery_development/nci-60/default.htm.
Compounds with GIPRCNT values below 10 were considered active. Activity score was based on GIPRCNT using the following formula: […]
Score is 0 for GIPRCNT values of 100 or above, 50 for GIPRCNT values of 0, and 100 for GIPRCNT values of -100.

Compound	growth
COc1nc2c(c(=O)n1C)CN(c1ccccc1)C(=O)C(C)N2 (stereo not given)	78.7% (inactive)
CCOC(=O)c1sc2ncnc(Nc3ccc4c(cnn4C(=O)Nc4ccccc4)c3)c2c1C	87.6% (inactive)
CS(=O)(=O)c1nccc(-c2c(-c3cccc(OCCc4ccccc4)c3)nc3sccn23)n1	71.5% (inactive)
CCOC(=O)C1=CSC2=NC3=C(CCC/C3=C\c3cc(OC)c(OC)c(OC)c3)C(c3cc(OC)c(OC)c(OC)c3)N12 (stereo not given)	69.9% (inactive)
O=C1CCn2c1c(O)c1ccccc1c2=O	96.5% (inactive)
CN(C)CCCN1c2ccccc2CCc2ccc(Cl)cc21	47.3% (inactive)
O=C(CC(CC(=O)c1ccccc1)c1ccccc1O)c1ccccc1	78.4% (inactive)
O=C(O)c1cn(C2CC2)c2cc(N3CCN(C(=O)c4cc(-c5ccc(Cl)cc5)nc5ccccc45)CC3)c(F)cc2c1=O	35.8% (inactive)
CC(C)(C)c1ccc(S(=O)(=O)Oc2ccc(NC(=O)C3CCCCC3)cc2)cc1	38% (inactive)
CN1C(=O)C2(Nc3cc(Cl)ccc3S2)c2cc(Cl)ccc21 (stereo not given)	56.9% (inactive)
COc1cccc(CNc2cccc3cn[nH]c23)c1O	60.1% (inactive)
O=C(CCC(C(=O)c1ccccc1)c1ccccc1)c1ccccc1 (stereo not given)	72.1% (inactive)
C[C@H]1[C@H](OC(=O)CCC(=O)O)O[C@@H]2O[C@]3(C)CC[C@H]4[C@H](C)CC[C@@H]1[C@@]24OO3	9.64% (active)
O=C(NCCNC(=O)c1ccc(F)cc1)Nc1ccc(-n2cc(-c3ccncc3)c(-c3ccc(Cl)c(O)c3)n2)cc1	16.9% (inactive)
CC(=O)N[C@H](C(=O)N[C@@H](CCCNC(=N)N)C(=O)N[C@@H](CCCCN)C(=O)N[C@@H](CCCNC(=N)N)C(=O)N[C@]1(C)CCC/C=C\CCC[C@@](C)(C(=O)N[C@@H](CC(C)C)C(=O)N[C@@H](CC(C)C)C(=O)N[C@@H](CCC(N)=O)C(=O)N[C@@H](CCC(=O)O)C(=O)N[C@@H](CCCNC(=N)N)C(=O)N[C@@H](CCC(=O)O)C(=O)N[C@@H](CC(C)C)C(=O)N[C@H](C(=O)N[C@@H](CCC(=O)O)C(N)=O)C(C)C)NC(=O)[C@H](CCCNC(=N)N)NC(=O)[C@H](CC(C)C)NC1=O)C(C)C	114% (inactive)
C[C@]12CCC3c4ccc(O)cc4C[C@@H](CCCCCCCCCS(=O)CCCC(F)(F)C(F)(F)F)C3C1CC[C@@H]2O (stereo not given in full)	62.7% (inactive)
CNS(=O)(=O)Oc1ccc(-c2ccc3occc3c2)cc1	90.4% (inactive)
O=C(CSc1nccc(Nc2cccc3ccccc23)n1)c1ccc(Cl)cc1	49.8% (inactive)
CC(=O)OC/C=C(/C)C[P+](c1ccccc1)(c1ccccc1)c1ccccc1	61.1% (inactive)
COC1OC(COS(=O)OC)C(O)C(O)C1OS(=O)OC (stereo not given)	88.8% (inactive)

Compound	growth
O=C(O)c1ccc(-n2cc(CNc3ccc(Cl)cc3)c(-c3ccccc3)n2)cc1	82.4% (inactive)
Cc1nn(-c2ccccc2)c2nc(Cl)c(C=O)c(-c3ccccc3)c12	48.1% (inactive)
NNC(=O)Oc1c(Cl)cc(Cl)cc1[N+](=O)[O-]	87.4% (inactive)
Cc1nc2n(c(=O)c1CCN1CCC(c3noc4cc(F)ccc34)CC1)CCC[C@@H]2O	80% (inactive)
O=C(O)COc1c(Cl)cc([N+](=O)[O-])cc1Cl	94.2% (inactive)
O=C(CCCCNC(=O)c1nc(-c2ccccc2)n(-c2ccccc2)n1)NO	86.4% (inactive)
COc1cccc(-c2nc3sccn3c2-c2cccc(S(C)(=O)=O)c2)c1	73.1% (inactive)
Cc1c(Cl)cccc1NC(=O)CN1CCOCC1	83.8% (inactive)
CCCCN(CCCC)C(=O)[C@H](CC)[C@@H]1CC[C@@H](C)[C@@H]([C@H](C)[C@@H](O)[C@@H](C)C(=O)[C@H](CC)C2O[C@]3(C=CC(=O)[C@]4(CC[C@@](C)([C@H]5CC[C@](O)(CC)[C@H](C)O5)O4)O3)[C@H](C)C[C@@H]2C)O1 (stereo not given in full)	13.4% (inactive)
CNC(=O)c1cn(C2CC2)c2cc(N3CCN(C(=O)c4cc(OC)c(OC)c(OC)c4)CC3)c(F)cc2c1=O	79% (inactive)
COc1cc2c(cc1NC(=O)C(F)(F)F)-c1ccc(NC(=O)C(F)(F)F)cc1C2	102% (inactive)
Oc1ccc(-c2[nH]c3ccccc3c2-c2nc3ccccc3o2)cc1	40.9% (inactive)
CC1CCCC(C(=O)O)C1C(=O)O (stereo not given)	92.7% (inactive)
O=C(O)c1cc([N+](=O)[O-])ccc1Oc1ccccc1	83.5% (inactive)
O[C@@H]1CO[C@H]2[C@@H]1OC[C@@H]2O	106% (inactive)
CCn1c2ccc(O)cc2c2c(C)c3c[n+](C)ccc3c(C)c21	64.2% (inactive)
COc1cc(C(=O)N2CCN(c3cc4c(cc3F)c(=O)c(C(=O)NO)cn4C3CC3)CC2)cc(OC)c1OC	92.1% (inactive)
Cc1ccc(C(SCC(N)C(=O)O)(c2ccc(C)cc2)c2ccc(C)cc2)cc1 (stereo not given)	25.3% (inactive)
NS(=O)(=O)Oc1ccc(-c2ccc3sccc3c2)cc1	82.1% (inactive)
O=C1c2ccccc2C(=O)N1CCCCNc1ccccc1	61.7% (inactive)
